PubChem BioAssay (NCATS)
“And” between values parts separate entries of the source, which are not always exact repeats. Equal entries are not always repeated. Results filed as inconclusive are left out. The source made the active and inactive calls. Calls follow the shape of the dose curve; as a rule, active = well fitted curve in the direction sought with a large enough effect; inconclusive = small, poorly fitted or top-dose-only effect, or another doubt; inactive = no such curve, though single readings can be large; an effect the other way counts as inactive or inconclusive.

Legend:
[1] = target: Cytochrome P450 3A7 (Homo sapiens) (UniProt P24462); assay: Cytochrome P450 family 3 subfamily A member 7 (CYP3A7) small molecule antagonists: luciferase biochemical qHTS assay (AID 1963596); also: nearly all actives have a fitted effect of over 40% in size; also: potency is read from the fitted curve at half-maximal effect
Cytochrome P450 3A7 (Homo sapiens), sequence (P24462 whole entry, looked up): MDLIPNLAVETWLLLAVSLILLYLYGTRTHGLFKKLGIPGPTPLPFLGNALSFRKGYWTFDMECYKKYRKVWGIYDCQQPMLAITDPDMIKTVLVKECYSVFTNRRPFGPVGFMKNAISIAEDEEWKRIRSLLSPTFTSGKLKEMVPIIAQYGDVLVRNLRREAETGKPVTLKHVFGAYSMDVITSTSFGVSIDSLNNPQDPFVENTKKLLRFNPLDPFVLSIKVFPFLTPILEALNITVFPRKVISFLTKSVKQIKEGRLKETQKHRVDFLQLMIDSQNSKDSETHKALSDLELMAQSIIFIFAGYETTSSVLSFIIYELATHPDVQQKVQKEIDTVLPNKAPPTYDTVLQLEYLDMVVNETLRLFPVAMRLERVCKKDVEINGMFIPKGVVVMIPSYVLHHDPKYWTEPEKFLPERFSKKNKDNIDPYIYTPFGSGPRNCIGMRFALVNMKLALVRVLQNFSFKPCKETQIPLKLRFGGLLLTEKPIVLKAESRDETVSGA
In short: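 Recombinant CYP3A7 P450-Glo luminescent assay: enzyme-proluciferin substrate mix preincubated with compound 10 min at room temperature, reaction started with NADPH regeneration system for 1 h. Luciferin detected by luminescence; ketoconazole as positive control.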

[2] = Viability qHTS for spleen associated tyrosine kinase inhibitor (SYKi) naive MV4-11 cells (AID 1963823); also: nearly all actives have a fitted effect of over 40% in size; also: potency is read from the fitted curve at half-maximal effect
In short: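 Viability of MV4-11 AML cells lacking prior SYK inhibitor exposure is scored by CellTiter-Glo luminescence following 72 hr compound incubation at 37 C, 5% CO2, seeded at 500 cells per well.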

[3] = Viability qHTS for spleen associated tyrosine kinase inhibitor (SYKi) drug resistant MV4-11 cells (AID 1963824); also: nearly all actives have a fitted effect of over 35% in size; also: potency is read from the fitted curve at half-maximal effect
In short: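 CellTiter-Glo luminescence, read 10 min after reagent addition, reports viability after a 72 hr compound exposure. Cells are an MV4-11 line made resistant to SYK inhibition, seeded at 500 per well onto compound-containing plates.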

[4] = Cellular viability qHTS for adrenocortical cancer (ACC) cell line SW-13 (AID 1963989); conditions: SW-13 ACC cells viability, CellTiter-Glo, 48 h; activity (max response): hits give low values; also: nearly all actives have a fitted effect of over 65% in size; also: potency is read from the fitted curve at half-maximal effect;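 as to activity (max response): cells grown in serum-free medium with ITS supplement; % is scaled to controls: 0 for no effect and ±100 for the full control effect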
In short: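 Compound titrations (up to 46 uM final, in DMSO) were applied to SW-13 cells for 48 h at 37C/5% CO2. Reading used CellTiter-Glo after 20 min at room temperature; fitted curves yielded IC50 and efficacy.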

[5] = Cellular viability qHTS for adrenocortical cancer (ACC) cell line NCI-H295R (AID 1963990);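 also: 0% = DMSO only wells and -100% = full killing with cytotoxic reference compound; nearly all actives have a fitted effect of over 60% in size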
In short: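 Readout: CellTiter-Glo luminescence, 20 min RT. Exposure: 48 h, 37C/5% CO2. Cells: NCI-H295R, ITS-DMEM serum-free. Range: up to 46 uM. Analysis: 4PL fit, IC50 plus efficacy.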

[6] = Quantitative highthroughput screen to assess conditional lethalithy of NOMO1 cells grown in Human Plasma-Like Medium with dialyzed fetal bovine serum (HPLM+ds) (AID 1963878);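 also: 100% = DMSO wells and 0% = empty wells on each plate; nearly all actives have a fitted effect of over 35% in size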
In short: (§1)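 Each medium arm—HPLM with 10% dialyzed FBS, or RPMI1640 with 5 mM glucose and 10% untreated or dialyzed FBS—was screened against an 11-point, 3-fold compound titration for 48 h at 37 °C, with CellTiter-Glo luminescence as endpoint.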

[7] = Quantitative highthroughput screen to assess conditional lethalithy of SEM cells grown in RPMI1640 with unreated serum (RPMI+s) (AID 1963883);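 also: 100% = DMSO wells and 0% = empty wells without cells; nearly all actives have a fitted effect of over 35% in size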
In short: as §1

[8] = Quantitative highthroughput screen to assess conditional lethalithy of SEM cells grown in RPMI1640 with dialyzed fetal bovine serum (RPMI+ds) (AID 1963884);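 also: series mostly up to about 46 µM; 100% = DMSO control wells and 0% = empty wells without cells; nearly all actives have a fitted effect of over 35% in size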
In short: as §1

[9] = Quantitative highthroughput screen to assess conditional lethalithy of NOMO1 cells grown in RPMI1640 with untreated serum (RPMI+s) (AID 1963876)
In short: as §1

[10] = Quantitative highthroughput screen to assess conditional lethalithy of NOMO1 cells grown in RPMI1640 with dialyzed fetal bovine serum (RPMI+ds) (AID 1963877);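 also: series mostly up to about 46 µM; 100% = DMSO control wells and 0% = empty wells; nearly all actives have a fitted effect of over 30% in size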
In short: as §1

[11] = Quantitative highthroughput screen to assess conditional lethalithy of P12 Ichikawa cells grown in Human Plasma-Like Medium with dialyzed fetal bovine serum (HPLM+ds) (AID 1963879); conditions: Potency: viability; also: nearly all actives have a fitted effect of over 35% in size; also: potency is read from the fitted curve at half-maximal effect; as to Viability: series mostly up to about 46 µM
In short: as §1

[12] = Quantitative highthroughput screen to assess conditional lethalithy of P12 Ichikawa cells grown in RPMI1640 with dialyzed fetal bovine serum (RPMI+ds) (AID 1963880); conditions: Potency: P12-Ichikawa viability
In short: as §1

O=C(O)c1ccc(=O)[nH]c1
inactive: Potency [1] | Potency [2] | Potency [3] | activity (max response) [4] 7.49% | Potency [5]

CCC(C(N)=O)N1CCCC1=O (stereo not drawn)
inactive: Potency [1] | Potency [2] | Potency [3] | activity (max response) [4] -1.47%

CC[N+]1(CC)CCC(OC(=O)C(O)(c2ccccc2)c2ccccc2)C1 (stereo not drawn)
inactive: Potency [1] | Potency [2] | Potency [3] | activity (max response) [4] 5.92% | Potency [5]

COP(=S)(OC)Oc1cc(Cl)c(Cl)cc1Cl
active: Potency [1] 13.8 µM
inactive: Potency [2] | Potency [3] | activity (max response) [4] 7.21% | Potency [5]

O=C(O)C(Cl)Cl
inactive: Potency [1] | Potency [2] | Potency [3] | activity (max response) [4] 11.1%

O=[N+]([O-])/N=C1\NCCN1Cc1ccc(Cl)nc1
inactive: Potency [1] | Potency [2] | Potency [3] | activity (max response) [4] -5.88%

CCOC(=O)NC(O)C(Cl)(Cl)Cl (stereo not drawn)
inactive: Potency [1] | Potency [2] | Potency [3] | activity (max response) [4] 3.24% | Potency [5]

[N-]=[N+]=CC(=O)OC[C@H](N)C(=O)O
inactive: Potency [1] | Potency [2] | Potency [3] | Potency [5]

C[C@@H]1CN(C2CCC(C#N)(c3ccc(F)cc3)CC2)CC[C@]1(C(=O)O)c1ccccc1 (stereo partly drawn)
inactive: Potency [1] | Potency [2] | activity (max response) [4] -0.484% | Potency [5]

CCCCCCC(=O)CCCCCC/C=C/C[C@@H](O)[C@H](O)[C@@](N)(CO)C(=O)O
inactive: Potency [1] | Potency [3] | activity (max response) [4] -4.81% | Potency [5]

C[C@H](NC(=O)Cc1cc(F)cc(F)c1)C(=O)N[C@@H]1N=C(c2ccccc2)c2ccccc2N(C)C1=O
inactive: Potency [1] | Potency [3]

Cc1cc(C(=O)CN2CCCC2)c(C)n1-c1ccc(F)cc1
inactive: Potency [1]
active: Potency [3] 16.4 µM

Clc1ccccc1N1CCNCC1
inactive: Potency [1] | Potency [3] | activity (max response) [4] -1.85% | Potency [5]

O=[N+]([O-])O[C@H]1CO[C@H]2[C@@H]1OC[C@H]2O[N+](=O)[O-]
inactive: Potency [1] | Potency [3] | activity (max response) [4] 12.6%

CC(=O)N(C)c1cccc(-c2ccnc3c(C(=O)c4cccs4)cnn23)c1
inactive: Potency [1] | Potency [6] | Potency [7] | Potency [8]

O=c1[nH]oc2c1CCNC2
inactive: Potency [1] | Potency [2] | activity (max response) [4] 5.4% | Potency [5]

CCC1(c2cccc(O)c2)CCCCN(C)C1 (stereo not drawn)
inactive: Potency [1] | Potency [3]

COc1cccc([C@@]2(O)CCCC[C@@H]2CN(C)C)c1
inactive: Potency [1] | Potency [3] | activity (max response) [4] 2.96% | Potency [5]

OCCOc1ccccc1
inactive: Potency [1] | Potency [3] | Potency [5]

OCCCCC#Cc1cncc(OC[C@@H]2CCN2)c1
inactive: Potency [1] | Potency [3]

CC(C)(C)NCC(O)c1cc(Cl)c(N)c(C(F)(F)F)c1 (stereo not drawn)
inactive: Potency [1] | Potency [3] | activity (max response) [4] 9.74% | Potency [5]

CCC1(CC)C(=O)NC(=O)NC1=O
inactive: Potency [1] | Potency [3] | activity (max response) [4] -9.27%

O=C1c2ccccc2C(=O)c2ccccc21
inactive: Potency [1] | Potency [3] | activity (max response) [4] 3.51% | Potency [5]

CCN(CC)CCOC(=O)C(O)(c1ccccc1)c1ccccc1
inactive: Potency [1] | Potency [2] | activity (max response) [4] 1.88%

CCc1ccc(C2CCNCC2)cc1
inactive: Potency [1] | Potency [2] | activity (max response) [4] -14% | Potency [5]

C1CN2CCC1CC2
inactive: Potency [1] | Potency [3] | activity (max response) [4] 2.77% | Potency [5]

COC1CC(=C(c2cccs2)c2cccs2)C[N+](C)(C)C1 (stereo not drawn)
active: Potency [3] 16.8 µM
inactive: Potency [1] | Potency [5]

CSCC[C@@H](NC(=O)[C@@H](Cc1ccccc1)NC(=O)CNC(=O)CNC(=O)[C@@H](N)Cc1ccc(O)cc1)C(=O)O
inactive: Potency [1] | Potency [9] | Potency [10] | Potency [11] | Potency [12] | activity (max response) [4] 3.41% | Potency [5]

CCN[C@H](C)Cc1cccc(C(F)(F)F)c1
inactive: Potency [1] | Potency [2] | activity (max response) [4] -4.65% | Potency [5]

CN1C2CCC1CC(OC(=O)N1Cc3ccccc3NC1=O)C2 (stereo not drawn)
inactive: Potency [1] | Potency [3]

C[C@@H](CN1CCC(n2c(=O)[nH]c3cc(Br)ccc32)CC1)NC(=O)[C@@H]1C[C@H]1c1ccccc1
inactive: Potency [1]
active: Potency [3] 6.51 µM

Cc1ccc([N+](=O)[O-])[c]2c1[O][Hg]2
active: Potency [1] 0.617 µM | Potency [2] 0.0944 µM | Potency [4] 0.231 µM

COCC1(CO)C(=O)C2CCN1CC2 (stereo not drawn)
active: Potency [11] 11.8 µM
inactive: Potency [1] | activity (max response) [4] 9.27%

CN1C(=O)[C@@H](NC(=O)c2cc3ccccc3[nH]2)N=C(c2ccccc2)c2ccccc21
active: Potency [3] 4.22 µM
inactive: Potency [1] | activity (max response) [4] -6.85% | Potency [5]

CN(C(=O)Cc1ccccc1)C(CN1CCCC1)c1ccccc1 (stereo not drawn)
inactive: Potency [1] | Potency [3]

CN1C(=O)COc2c(C(=O)NC3CN4CCC3CC4)cc(Cl)cc21 (stereo not drawn)
inactive: Potency [1] | Potency [3] | Potency [10] | Potency [11] | Potency [12] | Potency [7] | Potency [8] | activity (max response) [4] 0.49% and -6.93% | Potency [5]

CC(C)NC(C)C
inactive: Potency [1] | Potency [3] | activity (max response) [4] 17.3% | Potency [5]

Nc1ccccc1C(=O)O
inactive: Potency [1] | Potency [2] | Potency [5]

CCN(CC)C(=O)c1ccc(C2=CC3(CCNCC3)Oc3cccc(O)c32)cc1
inactive: Potency [1] | Potency [11] | Potency [12] | Potency [7] | Potency [8] | Potency [5]
